Test results taken from PubChem BioAssay (NCATS).
Results filed as inconclusive are left out. A number with no mark means an inactive call. Active and inactive are the calls of the source. Calls follow the shape of the dose curve; as a rule, active = well fitted inhibition curve with a large enough effect; inconclusive = small, poorly fitted or top-dose-only effect; inactive = no such curve, though single readings can be large or run the other way.

system: Zika virus NS2B-NS3 protease (linked construct); assay: Primary screen NINDS Rhodamine qHTS for Zika virus inhibitors (AID 1347160); conditions: purified NS2B-NS3 protease, Rhodamine110 substrate fluorescence; series mostly up to 33.1 µM; activity change, negative = inhibition: at the top concentration; also: nearly all actives have a fitted effect of over 55% in size
Summary of the method: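 Enzyme (25 nM, linked NS2B-NS3) was preincubated 15 min with compound in 10 mM Tris-HCl pH 8.0, 0.01% Tween 20. Rhodamine110 substrate (1.5 microM) was then added and fluorescence read at start and after 15 min.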
% is scaled to controls: 0 for no effect and ±100 for the full control effect.

For `O=C(OC[C@H]1O[C@H](O[C@]2(CO)O[C@H](CO)[C@@H](O)[C@@H]2O)[C@H](O)[C@@H](O)[C@@H]1O)c1ccc(O)cc1`, which “activity change, negative = inhibition” value is on record?
The value was -8.22%.

Which “activity change, negative = inhibition” value does the source give for `COc1ccc(/C=C/C(N)=O)cc1OC` here?
Its value is -3.64% [at 57.1 µM].

`CCCCS(=O)(=O)NC(Cc1ccc(OCCCCC2CCNCC2)cc1)C(=O)O` (stereo not drawn) was tested. Which “activity change, negative = inhibition” value did it give?
The value was -2.22% [at 57.1 µM].

With `CC1(C)CC[C@]2(C(=O)O[C@@H]3O[C@H](CO)[C@@H](O)[C@H](O)[C@H]3O)CC[C@]3(C)C(=CCC4[C@@]5(C)C[C@@H](O)[C@H](O)[C@@](C)(CO)C5[C@H](O)C[C@]43C)C2C1` (stereo partly drawn) as the compound, how does the “outcome” value read?
Its value is “inactive [at 15.1 µM]”.

Which “activity change, negative = inhibition” value does the source give for `CC1=C2CC(C)(C)CC2C(O)C2=C(C1)C(=O)OC2O` (stereo not drawn) here?
Its value is 19.5% [at 57.1 µM].

With `COc1cc2c(cc1O)CC(O)(CO)C(CO)C2c1ccc(OC2OC(CO)C(O)C(O)C2O)c(OC)c1` (stereo not drawn) as the compound, how does the “activity change, negative = inhibition” value read?
The value was -4.9%.

`COc1cc(C(C)=O)ccc1O[C@@H]1O[C@H](CO)[C@@H](O)[C@H](O)[C@H]1O` was tested. Which “outcome” value did it give?
Its value is “inactive [at 33.1 µM]”.

Which “activity change, negative = inhibition” value does the source give for `COc1cc(O)cc(C)c1C(=O)OC1C(CO)OC(n2ccc(=O)[nH]c2=O)C1OC(C)=O` (stereo not drawn) here?
The value was 18.6%.
